The source of these data is PubChem BioAssay AID1508601 (ICCB-Longwood Screening Facility, Harvard Medical School, 2020).

A short description of test [1]: nuclear p53 accumulation, HPV+ cells – imaging, p53-positive nuclei imaging, 24 h, 48 h (AID 1508601). Conditions: 24/48 h.
Test [2] concerns the target Cellular tumor antigen p53 (Homo sapiens) (UniProt P04637). Described as above. The following applies: 24/48 h, stronger effect = higher value.
Setting [3] is: measured here: cell number at 24 h, Library stock concentration: 3.33 mM.
Where [4] appears, read: measured here: cell number at 48 h, Library stock concentration: 3.33 mM.
Setting [5] is: Library stock concentration: 3.33 mM.
Where [6] appears, read: measured here: p53 positive nuclei at 24 h, Library stock concentration: 3.33 mM.
The mark [7] stands for this setting: measured here: cell number at 24 h, Library stock concentration: 46 uM.
Setting [8] is: measured here: cell number at 24 h, Library stock concentration: 278 uM.
Setting [9] is: measured here: cell number at 24 h, Library stock concentration: 1.67 mM.
Setting [10] is: measured here: cell number at 24 h, Library stock concentration: 10 mM.
Where [11] appears, read: measured here: cell number at 48 h, Library stock concentration: 46 uM.
The mark [12] stands for this setting: measured here: cell number at 48 h, Library stock concentration: 278 uM.
Setting [13] is: measured here: cell number at 48 h, Library stock concentration: 1.67 mM.
[14] abbreviates: measured here: cell number at 48 h, Library stock concentration: 10 mM.
Where [15] appears, read: Library stock concentration: 46 uM.
Setting [16] is: Library stock concentration: 278 uM.
Setting [17] is: Library stock concentration: 1.67 mM.
Where [18] appears, read: Library stock concentration: 10 mM.
[19] abbreviates: measured here: p53 positive nuclei at 24 h, Library stock concentration: 46 uM.
The mark [20] stands for this setting: measured here: p53 positive nuclei at 24 h, Library stock concentration: 278 uM.
The mark [21] stands for this setting: measured here: p53 positive nuclei at 24 h, Library stock concentration: 1.67 mM.
Setting [22] is: measured here: p53 positive nuclei at 24 h, Library stock concentration: 10 mM.
The mark [23] stands for this setting: measured here: cell number at 24 h, Library stock concentration: 80 uM.
Where [24] appears, read: measured here: cell number at 24 h, Library stock concentration: 400 uM.
Where [25] appears, read: measured here: cell number at 24 h, Library stock concentration: 2 mM.
The mark [26] stands for this setting: measured here: cell number at 48 h, Library stock concentration: 80 uM.
The mark [27] stands for this setting: measured here: cell number at 48 h, Library stock concentration: 400 uM.
Where [28] appears, read: measured here: cell number at 48 h, Library stock concentration: 2 mM.
[29] abbreviates: Library stock concentration: 80 uM.
Setting [30] is: Library stock concentration: 400 uM.
[31] abbreviates: Library stock concentration: 2 mM.
Setting [32] is: measured here: p53 positive nuclei at 24 h, Library stock concentration: 80 uM.
Where [33] appears, read: measured here: p53 positive nuclei at 24 h, Library stock concentration: 400 uM.
The mark [34] stands for this setting: measured here: p53 positive nuclei at 24 h, Library stock concentration: 2 mM.

Each structure is given as a SMILES string. “And” between values parts separate entries of the source, which are not always exact repeats. Equal values may be shown once. In all, about 5,700 compounds went through this assay and about 85 (1%) were called active. Rule as the data show it: active = p53-positive nuclei above about 36% (passing the limit was not always enough); inactive = the rest. For the sample, actives were picked, then their nearest neighbours and some compounds at random.

Chain of Cellular tumor antigen p53 (Homo sapiens) (P04637 whole entry, looked up): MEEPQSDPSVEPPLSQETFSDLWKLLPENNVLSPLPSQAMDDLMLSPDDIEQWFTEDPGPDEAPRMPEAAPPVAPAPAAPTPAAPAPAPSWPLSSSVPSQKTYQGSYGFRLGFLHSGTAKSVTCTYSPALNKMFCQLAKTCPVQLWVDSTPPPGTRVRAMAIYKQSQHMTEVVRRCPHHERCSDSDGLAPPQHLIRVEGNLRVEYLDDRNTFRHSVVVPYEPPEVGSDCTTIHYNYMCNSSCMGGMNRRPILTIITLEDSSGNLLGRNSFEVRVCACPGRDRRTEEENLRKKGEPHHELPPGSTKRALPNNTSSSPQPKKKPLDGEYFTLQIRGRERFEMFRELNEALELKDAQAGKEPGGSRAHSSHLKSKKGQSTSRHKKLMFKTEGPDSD

Take `O=C(NN=Cc1ccc(O)c(O)c1)c1cc2ccccc2cc1O`: the nuclei count, normalised in test [1] (setting [3]) was 108%; in test [1] (setting [4]), 99.5%. Moreover, the figures for the p53-positive nuclei, normalised in test [2] (setting [5]) and in test [2] (setting [6]) were 0.0529% (inactive) and -0.25%, respectively.
For the compound `CCOC(=O)NC1CCC2C(C1)CC1C(=O)OC(C)C1C2C=Cc1ccc(-c2cccc(F)c2)cn1` (stereo unspecified), the nuclei count, normalised in test [1] (setting [7]) worked out at 115%; in test [1] (setting [8]), 108%; in test [1] (setting [9]) it was 101%; in test [1] (setting [10]), 105%; in test [1] (setting [11]), 117%; in test [1] (setting [12]) it was 109%. For the same compound, the nuclei count, normalised in test [1] (setting [13]) and in test [1] (setting [14]) was 107% throughout. For the same compound, the p53-positive nuclei, normalised in test [2] (setting [15]) is -0.0807% (inactive); in test [2] (setting [16]), -0.17% (inactive); in test [2] (setting [17]), 0.0724% (inactive); in test [2] (setting [18]), -0.166% (inactive); in test [2] (setting [19]), -0.0891%; in test [2] (setting [20]) it was -0.151%. Also, the p53-positive nuclei, normalised was -0.079% in test [2] (setting [21]) and 0.188% in test [2] (setting [22]).
As for `Cc1ccc(NC(=O)c2ccc(CN3CCN(C)CC3)cc2)cc1Nc1nccc(-c2cccnc2)n1`, the nuclei count, normalised in test [1] (setting [23]) was 114%; in test [1] (setting [24]), 85.7%; in test [1] (setting [25]) it was 91%; in test [1] (setting [3]), 99% and 103%; in test [1] (setting [10]), 87.2%; in test [1] (setting [26]), 112%. For the same compound, the nuclei count, normalised in test [1] (setting [27]) was 84.9%; in test [1] (setting [28]), 92.2%; in test [1] (setting [4]) it was 99.2% and 104%; in test [1] (setting [14]), 87.9%. Besides, the p53-positive nuclei, normalised is 0.0518% (inactive) in test [2] (setting [29]); 0.00427% (inactive) in test [2] (setting [30]); -0.0247% (inactive) in test [2] (setting [31]); -0.686% (inactive) and -0.212% (inactive) in test [2] (setting [5]); -0.182% (inactive) in test [2] (setting [18]); 0.0696% in test [2] (setting [32]). The p53-positive nuclei, normalised in test [2] (setting [33]) is 0.334%; in test [2] (setting [34]), 0.0437%; in test [2] (setting [6]), -0.375% and -0.356%; in test [2] (setting [22]), -0.0433%.
As to `Nc1ccccc1NC(=O)c1ccc(CNc2nccc(-c3cccnc3)n2)cc1`, the nuclei count, normalised in test [1] (setting [23]) is 128%; in test [1] (setting [24]) it was 124%; in test [1] (setting [25]), 125%; in test [1] (setting [3]) it was 42.1%; in test [1] (setting [10]), 49.9%; in test [1] (setting [26]) it was 109%. The nuclei count, normalised came to 107% in test [1] (setting [27]), 98.1% in test [1] (setting [28]), 30.1% in test [1] (setting [4]) and 29.3% in test [1] (setting [14]). The p53-positive nuclei, normalised in test [2] (setting [29]) was 8% (inactive); in test [2] (setting [30]), 0.396% (inactive); in test [2] (setting [31]) it was 1.82% (inactive); in test [2] (setting [5]), 23.5% (inactive); in test [2] (setting [18]), 83.5% (active); in test [2] (setting [32]), 4.97%. Besides, the p53-positive nuclei, normalised in test [2] (setting [33]) was found to be 0.046%; in test [2] (setting [34]), 0.551%; in test [2] (setting [6]), 10.3%; in test [2] (setting [22]), 87.6%.
As to `Nc1ccccc1NC(=O)c1ccc(CNC(=O)OCc2cccnc2)cc1`, the nuclei count, normalised stood at 96% in test [1] (setting [7]); 114% in test [1] (setting [23]); 104% in test [1] (setting [8]); 118% in test [1] (setting [24]); 107% in test [1] (setting [9]); 124% in test [1] (setting [25]). For the same compound, the nuclei count, normalised in test [1] (setting [3]) is 104%; in test [1] (setting [10]), 90.8% and 96%; in test [1] (measured here: cell number at 24 h, concentration not given here) it was 107%; in test [1] (setting [11]), 96.3%; in test [1] (setting [26]), 103%; in test [1] (setting [12]) it was 103%. Moreover, the nuclei count, normalised in test [1] (setting [27]) is 100%; in test [1] (setting [13]) it was 95.3%; in test [1] (setting [28]) it was 101%; in test [1] (setting [4]), 88.9%; in test [1] (setting [14]), 58% and 57.5%; in test [1] (measured here: cell number at 48 h, concentration not given here), 103%. In addition, the p53-positive nuclei, normalised in test [2] (setting [15]) is -0.0533% (inactive); in test [2] (setting [29]), -0.489% (inactive); in test [2] (setting [16]), -0.145% (inactive); in test [2] (setting [30]), -0.1% (inactive); in test [2] (setting [17]), 3.54% (inactive); in test [2] (setting [31]) it was 0.00969% (inactive). Also, the p53-positive nuclei, normalised is 0.482% (inactive) in test [2] (setting [5]); 17.1% (inactive) and 14.2% (inactive) in test [2] (setting [18]); 0.78% (inactive) in test [2] (concentration not given here); 0.084% in test [2] (setting [19]); -0.0702% in test [2] (setting [32]); -0.207% in test [2] (setting [20]). For the same compound, the p53-positive nuclei, normalised in test [2] (setting [33]) was 0.0634%; in test [2] (setting [21]) it was 5.23%; in test [2] (setting [34]) it was 0.00201%; in test [2] (setting [6]) it was 0.899%; in test [2] (setting [22]) it was 34.2% and 14.9%; in test [2] (measured here: p53 positive nuclei at 24 h, concentration not given here) it was 0.224%.
